This note sets out measurements from PubChem BioAssay (NCI).

The panel holds about 79,000 compounds, 15% with a hit somewhere; the sample as a whole holds those more often. Unmarked numbers belong to inactive results. The source made the active and inactive calls. Cut-off read from the data, not from the text of the source: active = growth inhibition above about 70%; inactive = the rest.

Experiment [1] is described as follows: NCI Yeast Anticancer Drug Screen. Data for the rad50 strain (AID 155).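 Note: 0% = growth of vehicle-only cultures of the same strain.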 The conditions noted are these: S. cerevisiae rad50 strain growth inhibition; at 50.0 µM; active compounds read high. A digest of the protocol:
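Vehicle-treated cultures provide the reference for the growth inhibition reported for compound-exposed, repair-deficient yeast.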

The nature of experiment [2]: NCI Yeast Anticancer Drug Screen. Data for the mec2-1 strain (AID 157). The conditions noted are these: S. cerevisiae mec2-1 strain, at 50.0 µM, active compounds read high. A digest of the protocol: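 Mutant yeast (mec2-1) grown with compound; growth inhibition relative to vehicle control reported.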
Experiment [3] is described as follows: NCI Yeast Anticancer Drug Screen. Data for the sgs1 mgt1 strain (AID 161).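 Note: 0% = growth of cultures given vehicle only.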 The settings on record: S. cerevisiae sgs1 mgt1 strain, at 50.0 µM, active compounds read high. The procedure, abridged:
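Yeast cells carrying a defined DNA-repair defect were exposed to test compounds. Growth inhibition was measured relative to vehicle-treated controls.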

Experiment [4] in a line: NCI Yeast Anticancer Drug Screen. Data for the cln2 rad14 strain (AID 165).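 Note: 0% = growth equal to vehicle treated cultures.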 The settings on record: S. cerevisiae cln2 rad14 strain, at 50.0 µM, active compounds read high. A digest of the protocol:
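Readout is yeast growth inhibition versus vehicle-treated controls, using a strain with cln2 and rad14 alterations exposed to compound.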

A short description of experiment [5]: NCI Yeast Anticancer Drug Screen. Data for the bub3 strain (AID 167). The conditions noted are these: S. cerevisiae bub3 mutant strain, at 50.0 µM, active compounds read high. The procedure, abridged: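 Mutant yeast screening strain plus compound; vehicle-treated cultures serve as the 0% inhibition reference.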
Experiment [6] can be described thus: NCI Yeast Anticancer Drug Screen. Data for the mlh1 rad18 strain (AID 175). The settings on record: S. cerevisiae mlh1 rad18 strain growth inhibition; at 50.0 µM; active compounds read high. The procedure, abridged: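 Genetically defined yeast (DNA repair-deficient) exposed to compounds; growth inhibition determined relative to vehicle.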

On to `CC(=O)Nc1cc(F)c(NC(C)=O)c(F)c1`, for which the growth inhibition is -2.05% in experiment [1]; -1.95% in experiment [2]; -18.9% in experiment [3]; -15.2% in experiment [4]; -9.05% in experiment [5]; -10.3% in experiment [6].
With `COC(=O)c1ccc(/C=C(\c2ccc([N+](=O)[O-])o2)S(=O)(=O)c2ccc(NC(C)=O)cc2)o1`, the growth inhibition is 84.7% (active) in experiment [1]; 66% in experiment [2]; 90.8% (active) in experiment [3]; 71.7% (active) in experiment [4]; 34.8% in experiment [5]; 88.5% (active) in experiment [6].
Take `O=C(OCCCl)C1OC(n2cc(F)c(=O)[nH]c2=O)CC1O` (stereo unspecified): the growth inhibition was 23.4% in experiment [1]; 3.35% in experiment [2]; 2.5% in experiment [3]; 8.7% in experiment [4]; 2.55% in experiment [5]; -3.1% in experiment [6].
Consider `CC1(CO)CCCC2(C)C3=CC(=O)CCC3CCC12` (stereo unspecified), for which the growth inhibition was -6.7% in experiment [1]; -1.9% in experiment [2]; -12.8% in experiment [3]; -0.35% in experiment [4]; -8.95% in experiment [5]; -3.15% in experiment [6].
For the compound `Cn1c(=O)c2c(nc3sc4nc5ccccc5nc4n32)n(C)c1=O`, the growth inhibition in experiment [1] is -9.7%; in experiment [2] it was -15.9%; in experiment [3] it was -5.45%; in experiment [4], -25.4%; in experiment [5] it was -30.4%; in experiment [6] it was 13.1%.
For `OC1CC=CC1`, the growth inhibition in experiment [1] is 2.45%; in experiment [2], -3.5%; in experiment [3], -4.6%; in experiment [4], 0.35%; in experiment [5] it was 8.25%; in experiment [6], -12.8%.
Consider `C/C=C/C=C/C(=O)CCC1(C)OC(=O)C(C)=C1O` (stereo unspecified), for which the growth inhibition in experiment [1] was -0.9%; in experiment [2] it was 0.45%; in experiment [3], 2.4%; in experiment [4] it was -4.35%; in experiment [5], -3.45%; in experiment [6], 6.25%.
In the case of `CC12CCC3C(CCC4CC(O)(C(=O)O)CC43C)C1CCC2O` (stereo unspecified), the growth inhibition in experiment [1] was -16.9%; in experiment [2] it was -3.05%; in experiment [3], -19.9%; in experiment [4], 5.15%; in experiment [5] it was -7.55%; in experiment [6] it was -19.3%.
For the compound `O=C1C=CC(=CC=C2C=CN(CCCCCCO)C=C2)C=C1`, the growth inhibition in experiment [1] was 18.4%; in experiment [2], 6.05%; in experiment [3], 26.2%; in experiment [4], 13.8%; in experiment [5], 8.65%; in experiment [6] it was 16.1%.
Turning to `CC(=O)CCC1(C)CCCC(C)(C)CC1=O` (stereo unspecified), the growth inhibition in experiment [1] is -1.3%; in experiment [2] it was 5.15%; in experiment [3], 3.75%; in experiment [4], -9.55%; in experiment [5], -28%; in experiment [6], -12.2%.
Take `CC(C)c1cccc(C(C)C)c1NC(=O)Nc1cccc(C(F)(F)F)c1`: the growth inhibition in experiment [1] is -5.4%; in experiment [2] it was -11.1%; in experiment [3], 1.45%; in experiment [4], 8.3%; in experiment [5] it was 10.2%; in experiment [6], 3.85%.
On to `NNCCSC1CCCCC1`, for which the growth inhibition was 8.9% in experiment [1]; 22.1% in experiment [2]; 15.3% in experiment [3]; -63.1% in experiment [4]; -17% in experiment [5]; 2.8% in experiment [6].
For the compound `Nc1nc(Cl)cc(NCCCNc2cc(Cl)nc(N)n2)n1`, the growth inhibition in experiment [1] was -1.55%; in experiment [2] it was 6.55%; in experiment [3], 13.3%; in experiment [4], 1.15%; in experiment [5], 3.65%; in experiment [6], 4.35%.
As for `CCCCNc1ccc2c(C)c(Cc3ccccc3)c(=O)oc2c1`, the growth inhibition in experiment [1] is 9.3%; in experiment [2] it was -7.5%; in experiment [3] it was 20.3%; in experiment [4], 2.35%; in experiment [5], 4.65%; in experiment [6] it was -11%.
For the compound `Cc1ccc2nc(N=C(N)N)[nH]c2c1`, the growth inhibition is -16.5% in experiment [1]; -33.1% in experiment [2]; 2.75% in experiment [3]; 1.1% in experiment [4]; -14.3% in experiment [5]; -12.6% in experiment [6].
For the compound `C=CCc1c(Cl)nc(Cl)nc1Cl`, the growth inhibition in experiment [1] is -14.8%; in experiment [2] it was 22.6%; in experiment [3] it was 10.3%; in experiment [4], -69.2%; in experiment [5], 7.1%; in experiment [6], -23.6%.
On to `CC(C)NC(=O)OCc1c(COC(=O)NC(C)C)c(-c2ccc(Cl)c(Cl)c2)n2c1C[C@@H](O)C2`, for which the growth inhibition is 17.3% in experiment [1]; 20% in experiment [2]; 21.5% in experiment [3]; 38.4% in experiment [4]; 11.5% in experiment [5]; -44.4% in experiment [6].
As for `CCOc1cc2c(cc1C/C=C/c1ccc(OC)cc1)OCO2`, the growth inhibition is 26.4% in experiment [1]; 12.6% in experiment [2]; 37.4% in experiment [3]; -0.75% in experiment [4]; 41.8% in experiment [5]; 5.05% in experiment [6].
Regarding `Cc1cc(C)c(NC(=O)C(C)(C)C)c(C)c1`, the growth inhibition in experiment [1] was -7.15%; in experiment [2] it was -12.9%; in experiment [3], -17.7%; in experiment [4], -48.9%; in experiment [5] it was 10.2%; in experiment [6], -2.2%.
`CC(=O)C(Cc1ccccc1)(Cc1ccccc1)C(C)=O`: the growth inhibition in experiment [1] is 3.3%; in experiment [2], -0.95%; in experiment [3], -8.3%; in experiment [4], 7.45%; in experiment [5], 1.35%; in experiment [6] it was 2%.
Turning to `CCC(C)SC1=NC(N)=NC2=NC=NC21` (stereo unspecified), the growth inhibition is -11.6% in experiment [1]; -2.85% in experiment [2]; -9.3% in experiment [3]; -21.8% in experiment [4]; 6.05% in experiment [5]; 4.25% in experiment [6].
